In PubChem BioAssay (NCI):
The panel holds about 83,000 compounds, 20% with a hit somewhere; the sample as a whole holds those more often.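 Note: values are percent growth. 100 is the growth of untreated cells, values between 100 and 0 indicate rising inhibition; between -100 and 0 indicates cell death.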 Active and inactive are the calls of the source. Rule for the calls: active = growth percent below 10; inactive = the rest.

Legend:
Experiment in all cases: NCI-60 one-dose screen, 48 h (100 = growth as untreated, 0 = no growth, -100 = all killed)
Details in all cases: 10 µM unless noted
DU-145 prostate = test system: DU-145 prostate
K-562 leukemia = test system: K-562 leukemia
MALME-3M melanoma = test system: MALME-3M melanoma
MDA-MB-231 breast = test system: MDA-MB-231 breast
RXF 393 renal = test system: RXF 393 renal
SF-268 CNS = test system: SF-268 CNS
SF-295 CNS = test system: SF-295 CNS
SF-539 CNS = test system: SF-539 CNS
UACC-257 melanoma = test system: UACC-257 melanoma
M14 melanoma = test system: M14 melanoma
HCT-15 colon = test system: HCT-15 colon
HT29 colon = test system: HT29 colon
SNB-75 CNS = test system: SNB-75 CNS
SNB-19 CNS = test system: SNB-19 CNS
U251 CNS = test system: U251 CNS
PC-3 prostate = test system: PC-3 prostate
SK-MEL-5 melanoma = test system: SK-MEL-5 melanoma
UACC-62 melanoma = test system: UACC-62 melanoma
LOX IMVI melanoma = test system: LOX IMVI melanoma
SK-MEL-28 melanoma = test system: SK-MEL-28 melanoma

Measured: growth

O=S(=O)(NCCNc1nccc(-c2c(-c3cccc(O)c3)nc3occn23)n1)c1cccc(F)c1
inactive: DU-145 prostate 104% | K-562 leukemia 70.8% | MDA-MB-231 breast 69.4% | RXF 393 renal 91.6% | SF-268 CNS 93.1% | SF-295 CNS 106% | SF-539 CNS 111% | UACC-257 melanoma 39.7% | M14 melanoma 35.9% | HCT-15 colon 95.5% | HT29 colon 51.2% | SNB-75 CNS 80.6% | SNB-19 CNS 102% | U251 CNS 98.3% | PC-3 prostate 86.8% | SK-MEL-5 melanoma 46.4% | UACC-62 melanoma 14% | LOX IMVI melanoma 64.8% | SK-MEL-28 melanoma 50.1%
active: MALME-3M melanoma 4.35%

CCCCCCNC(=O)Oc1ccc(/C(=C(\C)c2ccccc2)c2ccc(OCCCN(C)C)cc2)cc1
active: K-562 leukemia 3.9% | HT29 colon 2.7%
inactive: DU-145 prostate 99.6% | MALME-3M melanoma 54% | MDA-MB-231 breast 82.7% | RXF 393 renal 75.4% | SF-268 CNS 79.4% | SF-295 CNS 93.7% | SF-539 CNS 79.4% | UACC-257 melanoma 86.2% | M14 melanoma 40.1% | HCT-15 colon 25.9% | SNB-75 CNS 86.8% | SNB-19 CNS 80.5% | U251 CNS 67.3% | PC-3 prostate 79.7% | SK-MEL-5 melanoma 92.9% | UACC-62 melanoma 56.1% | LOX IMVI melanoma 80.2% | SK-MEL-28 melanoma 88.3%

CNC(=O)c1cc(Cn2nc(C)c(NC(=O)Nc3ccc(Cl)c(C(F)(F)F)c3)c2C)ccn1
inactive: DU-145 prostate 101% | K-562 leukemia 112% | MALME-3M melanoma 98.5% | MDA-MB-231 breast 91.8% | RXF 393 renal 102% | SF-268 CNS 98% | SF-295 CNS 95.5% | SF-539 CNS 94% | UACC-257 melanoma 79% | M14 melanoma 97.5% | HCT-15 colon 98% | HT29 colon 92.4% | SNB-75 CNS 68% | SNB-19 CNS 103% | U251 CNS 86.7% | PC-3 prostate 79.4% | SK-MEL-5 melanoma 91.8% | UACC-62 melanoma 93.7% | LOX IMVI melanoma 98% | SK-MEL-28 melanoma 107%

COc1cc(/C=N/NC(=O)c2cnn3c2NC(c2ccccc2)C3)ccc1OCc1ccccc1 (stereo not given)
active: DU-145 prostate 6.15% | K-562 leukemia 3.64% | MALME-3M melanoma -20.5% | MDA-MB-231 breast 5.81% | RXF 393 renal -4.25% | SF-295 CNS -48.3% | SF-539 CNS -52.6% | HCT-15 colon 2.36% | HT29 colon -35.6% | U251 CNS 4.86% | PC-3 prostate -31% | SK-MEL-5 melanoma 5.94% | UACC-62 melanoma -33.7%
inactive: SF-268 CNS 19.6% | UACC-257 melanoma 18.5% | M14 melanoma 14.8% | SNB-75 CNS 26.1% | SNB-19 CNS 19.3% | LOX IMVI melanoma 22% | SK-MEL-28 melanoma 24.1%

C#CCNC(=O)[C@]1(C)CC[C@]2(C)CC[C@@H]3C(=CC[C@H]4[C@@]3(C)CC[C@H]3C(C)(C)C(=O)CC[C@]43C)[C@@H]2C1
inactive: DU-145 prostate 98.8% | K-562 leukemia 63.7% | MALME-3M melanoma 114% | MDA-MB-231 breast 98% | RXF 393 renal 116% | SF-268 CNS 95.7% | SF-295 CNS 107% | SF-539 CNS 102% | UACC-257 melanoma 98.7% | M14 melanoma 95.8% | HCT-15 colon 98% | HT29 colon 93.1% | SNB-75 CNS 102% | SNB-19 CNS 102% | U251 CNS 99.1% | PC-3 prostate 64.6% | SK-MEL-5 melanoma 93.3% | UACC-62 melanoma 83.2% | LOX IMVI melanoma 96.2% | SK-MEL-28 melanoma 102%

COc1cc(/C=N/NC(=O)c2cnn3c2NC(c2ccccc2)C3)ccc1Oc1ccccc1 (stereo not given)
inactive: DU-145 prostate 30.2% | K-562 leukemia 16.8% | MALME-3M melanoma 27.4% | MDA-MB-231 breast 44.3% | RXF 393 renal 29.3% | SF-268 CNS 45.2% | UACC-257 melanoma 41.6% | M14 melanoma 18.2% | HCT-15 colon 16.8% | SNB-75 CNS 27.6% | SNB-19 CNS 39.2% | U251 CNS 27.1% | PC-3 prostate 19.6% | SK-MEL-5 melanoma 28.1% | UACC-62 melanoma 12.6% | LOX IMVI melanoma 37.2% | SK-MEL-28 melanoma 34.9%
active: SF-295 CNS 0.968% | SF-539 CNS 9.71% | HT29 colon 0.454%

CC(Sc1nc2sc3c(c2c(=O)n1-c1ccc(Cl)cc1)CCCC3)C(=O)Nc1nc(-c2ccc(Br)cc2)cs1 (stereo not given)
inactive: DU-145 prostate 105% | K-562 leukemia 96.5% | MALME-3M melanoma 95.2% | MDA-MB-231 breast 89.1% | RXF 393 renal 101% | SF-268 CNS 93.5% | SF-295 CNS 100% | SF-539 CNS 107% | UACC-257 melanoma 93% | M14 melanoma 94% | HCT-15 colon 95.4% | HT29 colon 94.7% | SNB-75 CNS 95.9% | SNB-19 CNS 96.6% | U251 CNS 97.2% | PC-3 prostate 95.6% | SK-MEL-5 melanoma 97.4% | UACC-62 melanoma 88.9% | LOX IMVI melanoma 96.3% | SK-MEL-28 melanoma 105%

COc1cc2nc(-c3ccc(Cl)cc3)cc(OCCCN3CCC(O)CC3)c2cc1OC
active: SF-295 CNS -10.5% | UACC-257 melanoma 8.39% | M14 melanoma -48% | SK-MEL-5 melanoma -30% | UACC-62 melanoma -24.7% | LOX IMVI melanoma -53.3%
inactive: DU-145 prostate 38.5% | K-562 leukemia 13.9% | MALME-3M melanoma 64% | MDA-MB-231 breast 26.1% | RXF 393 renal 46.3% | SF-268 CNS 54.8% | SF-539 CNS 54.3% | HCT-15 colon 19% | HT29 colon 16.8% | SNB-75 CNS 39.6% | SNB-19 CNS 73.4% | U251 CNS 54.5% | PC-3 prostate 41.7% | SK-MEL-28 melanoma 70%

N/C(=N\C(N)=N\c1nc2ccccc2s1)c1cnccn1
inactive: DU-145 prostate 28.2% | K-562 leukemia 17.1% | MALME-3M melanoma 16.8% | MDA-MB-231 breast 58.1% | SF-268 CNS 26.5% | SF-295 CNS 28% | SF-539 CNS 16% | UACC-257 melanoma 35.5% | M14 melanoma 23.2% | HCT-15 colon 11.6% | HT29 colon 24.1% | SNB-75 CNS 35.8% | SNB-19 CNS 37.4% | U251 CNS 35.1% | PC-3 prostate 31.1% | LOX IMVI melanoma 15.1% | SK-MEL-28 melanoma 21.6%
active: RXF 393 renal -43% | SK-MEL-5 melanoma -48.5% | UACC-62 melanoma -20.8%

O=C(C[n+]1cccc2ccccc21)c1ccc(O)c(O)c1
inactive: DU-145 prostate 84.8% | K-562 leukemia 28.5% | MALME-3M melanoma 53.9% | MDA-MB-231 breast 59.1% | RXF 393 renal 49.6% | SF-268 CNS 84.7% | SF-295 CNS 105% | SF-539 CNS 91.2% | UACC-257 melanoma 78.1% | HCT-15 colon 20.8% | HT29 colon 40.7% | SNB-75 CNS 66% | SNB-19 CNS 74.5% | U251 CNS 91.1% | PC-3 prostate 69.9% | SK-MEL-5 melanoma 82.7% | UACC-62 melanoma 69.7% | LOX IMVI melanoma 28.3% | SK-MEL-28 melanoma 84.7%
active: M14 melanoma -83.4%

Nc1n[nH]c2cccc(C#Cc3cccc(C(=O)Nc4cccc(C(F)(F)F)c4)c3)c12
active: K-562 leukemia 8.36%
inactive: DU-145 prostate 74.9% | MALME-3M melanoma 10.4% | MDA-MB-231 breast 53.6% | RXF 393 renal 65.9% | SF-268 CNS 56.4% | SF-295 CNS 81.6% | SF-539 CNS 39% | UACC-257 melanoma 73.2% | M14 melanoma 39.2% | HCT-15 colon 64.8% | HT29 colon 38.8% | SNB-75 CNS 77.9% | SNB-19 CNS 104% | U251 CNS 72.8% | PC-3 prostate 72.3% | SK-MEL-5 melanoma 53.8% | UACC-62 melanoma 42.7% | LOX IMVI melanoma 38% | SK-MEL-28 melanoma 53.5%

Nc1nc(Nc2ccccc2SSc2ccccc2Nc2nc(N)nc(-c3cccs3)n2)nc(-c2ccsc2)n1
active: SF-295 CNS -53.4%
inactive: DU-145 prostate 95.1% | K-562 leukemia 80.9% | MALME-3M melanoma 106% | MDA-MB-231 breast 75.8% | RXF 393 renal 109% | SF-268 CNS 79.6% | SF-539 CNS 105% | UACC-257 melanoma 101% | M14 melanoma 96.5% | HCT-15 colon 56.7% | HT29 colon 98.7% | SNB-75 CNS 98.3% | SNB-19 CNS 87.7% | U251 CNS 53.1% | PC-3 prostate 57.2% | SK-MEL-5 melanoma 94.7% | UACC-62 melanoma 71% | LOX IMVI melanoma 35.9% | SK-MEL-28 melanoma 98.7%

N#CC1=C(/N=C/c2ccccc2)Oc2c(ccc3ccccc23)C1c1ccc([N+](=O)[O-])cc1 (stereo not given)
inactive: DU-145 prostate 96% | K-562 leukemia 90.7% | MALME-3M melanoma 96.6% | MDA-MB-231 breast 72.7% | RXF 393 renal 98.2% | SF-268 CNS 89.2% | SF-295 CNS 98.5% | SF-539 CNS 95.1% | UACC-257 melanoma 97.1% | M14 melanoma 102% | HCT-15 colon 91.4% | HT29 colon 102% | SNB-75 CNS 60.4% | SNB-19 CNS 94.9% | U251 CNS 97.4% | PC-3 prostate 78.7% | SK-MEL-5 melanoma 86.9% | UACC-62 melanoma 87.2% | LOX IMVI melanoma 90.4% | SK-MEL-28 melanoma 118%

O=C(CCN1CCCC1)c1ccc([N+](=O)[O-])cc1
inactive: DU-145 prostate 104% | K-562 leukemia 100% | MALME-3M melanoma 94.9% | MDA-MB-231 breast 102% | RXF 393 renal 107% | SF-268 CNS 101% | SF-295 CNS 97.9% | SF-539 CNS 93.6% | UACC-257 melanoma 101% | M14 melanoma 102% | HCT-15 colon 100% | HT29 colon 101% | SNB-75 CNS 84% | SNB-19 CNS 116% | U251 CNS 98.4% | PC-3 prostate 99.8% | SK-MEL-5 melanoma 101% | UACC-62 melanoma 105% | LOX IMVI melanoma 102% | SK-MEL-28 melanoma 104%

CC1=C(C(=O)/C=C/c2c[nH]c3ccccc23)C(c2ccccc2)NC(=S)N1 (stereo not given)
inactive: DU-145 prostate 113% | K-562 leukemia 90.1% | MALME-3M melanoma 97.7% | MDA-MB-231 breast 85.3% | RXF 393 renal 105% | SF-268 CNS 92.7% | SF-295 CNS 97.6% | SF-539 CNS 98.2% | UACC-257 melanoma 102% | M14 melanoma 94.4% | HCT-15 colon 101% | HT29 colon 106% | SNB-75 CNS 65.5% | SNB-19 CNS 91.7% | U251 CNS 101% | PC-3 prostate 95.1% | SK-MEL-5 melanoma 98.3% | UACC-62 melanoma 83.6% | LOX IMVI melanoma 94.3% | SK-MEL-28 melanoma 104%
